Where “and” joins values, the source holds several entries; their conditions need not be identical. Equal values may be shown once. This is part of a sample that, as a whole, favours compounds with a hit. Of some 83,000 tested, about 20% had one in any assay.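 Values shown are percent growth following 48 h exposure of cells in 96-well plates to a single concentration of compound; below 10 was considered active.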 A number with no mark means an inactive call. Calls of active or inactive are those of the source.
What was measured:
Experiment in all cases: NCI-60 one-dose screen, 48 h (100 = growth as untreated, 0 = no growth, -100 = all killed)
Conditions in all cases: 10 µM unless noted
SK-MEL-2 melanoma = test system: SK-MEL-2 melanoma
EKVX NSCLC = test system: EKVX NSCLC
SN12C renal = test system: SN12C renal
UO-31 renal = test system: UO-31 renal
TK-10 renal = test system: TK-10 renal
ACHN renal = test system: ACHN renal
CAKI-1 renal = test system: CAKI-1 renal
A498 renal = test system: A498 renal
CCRF-CEM leukemia = test system: CCRF-CEM leukemia
MOLT-4 leukemia = test system: MOLT-4 leukemia
SR leukemia = test system: SR leukemia
RPMI-8226 leukemia = test system: RPMI-8226 leukemia
OVCAR-8 ovarian = test system: OVCAR-8 ovarian
OVCAR-5 ovarian = test system: OVCAR-5 ovarian
OVCAR-4 ovarian = test system: OVCAR-4 ovarian
SK-OV-3 ovarian = test system: SK-OV-3 ovarian
IGROV1 ovarian = test system: IGROV1 ovarian
OVCAR-3 ovarian = test system: OVCAR-3 ovarian
HS 578T breast = test system: HS 578T breast
NCI/ADR-RES ovarian = test system: NCI/ADR-RES ovarian

Row | SMILES | growth (SK-MEL-2 melanoma) | growth (EKVX NSCLC) | growth (SN12C renal) | growth (UO-31 renal) | growth (TK-10 renal) | growth (ACHN renal) | growth (CAKI-1 renal) | growth (A498 renal) | growth (CCRF-CEM leukemia) | growth (MOLT-4 leukemia) | growth (SR leukemia) | growth (RPMI-8226 leukemia) | growth (OVCAR-8 ovarian) | growth (OVCAR-5 ovarian) | growth (OVCAR-4 ovarian) | growth (SK-OV-3 ovarian) | growth (IGROV1 ovarian) | growth (OVCAR-3 ovarian) | growth (HS 578T breast) | growth (NCI/ADR-RES ovarian)
1 | Cc1cc(O)c(C(C)C)cc1N=O | 103% and 111% | 101% and 102% | 95.7% and 105% | 106% and 92.5% | 101% and 99.7% | 95% and 91.5% | 104% and 107% | 94.8% and 95.5% | 90.3% | 98.1% | 110% | 97.2% | 102% and 92.1% | 101% and 108% | 109% and 111% | 96.4% and 105% | 124% and 112% | 109% and 88.8% | 104% and 114% | 98.7% and 106%
2 | Clc1ccc2sc(-c3ccccc3)nc2c1 | 77.2% | 88.1% | 95.6% | 77.6% | 126% | 89.6% | 90.7% | 92.5% | 87% | 92.3% | 83.1% | 97% | 87.9% | 120% | 81.5% | 83.6% | 101% | 98.6% | 68.7% | 100%
3 | CC(C)(C)C1=CC(=O)C(C(C)(C)C)=CC1=O | 95.2% and 94.5% | 97.6% and 108% | 93.7% and 102% | 93.1% and 91.5% | 102% and 94.6% | 94.5% and 114% | 90.7% | 122% | 96.1% and 97.9% | 83.4% and 105% | 78.9% and 97% |  | 91.5% and 96.5% | 109% | 93.3% and 118% | 93.6% and 102% | 95.5% and 110% | 111% and 110% | 104% | 
4 | O=C1C=CC(=O)N1Cc1ccco1 | 28.8% | 103% | 87.3% | 62.6% | 94.4% | 5.76% (active) | 40% | 110% | 101% | 79.5% | 74.7% | 107% | 85.6% | 62.1% | 106% | 94.2% | 69.7% | 113% | 117% | 76.6%
5 | COc1cc(NCCCCCNC(C)C)c2ncccc2c1 | 93.1% and 66.7% | 95.5% and 105% | 93.5% and 83.6% | 59.7% and 45.4% | 91.9% and 90.1% | 100% and 90.5% | 91.6% and 92.5% | 77.2% | 106% and 117% | 104% and 88% | 82.8% and 133% | 107% and 98.1% | 104% and 89.6% | 95.2% and 86.9% | 44.4% and 45.7% | 84.3% | 90.3% and 60.4% | 92% | 83.5% | 91.5% and 93.7%
6 | CC(NC(=O)CCl)c1ccccc1 (stereo not drawn) | 104% | 99% | 110% | 98.8% | 98.8% | 106% | 101% | 83.9% | 105% | 101% | 99.2% |  | 105% | 109% | 98.7% | 102% | 104% | 102% |  | 
7 | Nc1c(Cl)cc2c(c1Br)C(=O)c1ccccc1C2=O | 103% | 60.2% | 87.3% | 63.2% | 108% | 73% | 82.3% | 110% | 96.2% | 87.8% | 78.4% | 98.3% | 89.3% | 98.5% | 106% | 84% | 71.6% | 117% | 98% | 92.4%
8 | CC(=O)c1cccc(OC(=O)c2ccccc2)c1 | 88.9% | 110% | 91.2% | 103% | 106% | 109% | 91.1% | 107% | 97.8% | 84.7% | 65.6% | 100% | 99% | 104% | 92.7% | 97.6% | 114% | 124% | 105% | 96%
9 | CC(O)CCNC(c1ccccc1)C(O)c1ccccc1 (stereo not drawn) | 99.4% | 115% | 108% | 92.9% | 106% | 109% | 104% | 103% | 93.7% | 102% | 105% | 89.7% | 104% | 109% | 107% | 107% | 95.9% | 132% |  | 110%
10 | CCOC(=O)c1ccc(N2C(=O)C(Cl)(c3ccccc3)C2c2ccco2)cc1 (stereo not drawn) | 98.7% | 61.2% | 95% | 70.8% | 106% | 91.9% | 71.7% | 88.8% | 62.3% | 59.9% | 76.1% | 43% | 90.2% | 98.2% | 90.4% | 104% | 99.1% | 78.8% | 69.6% | 91.3%
11 | COc1ccc(CCNC(=S)NN)cc1OC | 118% | 103% | 117% | 90.2% | 120% | 102% | 108% | 106% | 92.5% | 108% | 104% | 99% | 103% | 104% | 99.3% | 121% | 107% | 108% | 102% | 102%
12 | ON=C(C1CCCCC1)C1CCCCC1 | 107% | 97.8% | 99.9% | 89.3% | 90.2% | 101% | 87.4% | 94.7% | 99.8% | 114% | 97.2% | 105% | 107% | 89.5% | 107% | 106% | 102% | 105% |  | 103%
13 | CN1C2C=CC(=O)C1C1C(=O)N(c3ccccc3)C(=O)C12 (stereo not drawn) | 46.2% | 106% | 60.2% | 53.9% | 78.9% | 63.9% | 28% | 106% | 50.5% | 74.4% | 67.5% | 37.5% | 69.9% | 102% | 76.4% | 105% | -9.22% (active) | 47.1% | 77.5% | 92.6%

Source: PubChem BioAssay (NCI)
